Measurements published in PubChem BioAssay.
Entries with a potency or affinity are not part of this list. Calls of active or inactive are those of the source. No cut-off is given here; in the data, nearly all actives have IC50 up to about 0.98 µM.

What follows are molecules tested against Calcium-dependent protein kinase 1 (Plasmodium falciparum (isolate 3D7)) (UniProt P62344) (assay: PfCDPK1 kinase inhibitors, biochemical, TCAMS library (AID 1159585;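 note: inhibitors leave more ATP so luminescence rises with inhibition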)). Conditions: recombinant PfCDPK1, Kinase-Glo ATP depletion luminescence.
Chain of Calcium-dependent protein kinase 1 (Plasmodium falciparum (isolate 3D7)) (P62344 whole entry, looked up): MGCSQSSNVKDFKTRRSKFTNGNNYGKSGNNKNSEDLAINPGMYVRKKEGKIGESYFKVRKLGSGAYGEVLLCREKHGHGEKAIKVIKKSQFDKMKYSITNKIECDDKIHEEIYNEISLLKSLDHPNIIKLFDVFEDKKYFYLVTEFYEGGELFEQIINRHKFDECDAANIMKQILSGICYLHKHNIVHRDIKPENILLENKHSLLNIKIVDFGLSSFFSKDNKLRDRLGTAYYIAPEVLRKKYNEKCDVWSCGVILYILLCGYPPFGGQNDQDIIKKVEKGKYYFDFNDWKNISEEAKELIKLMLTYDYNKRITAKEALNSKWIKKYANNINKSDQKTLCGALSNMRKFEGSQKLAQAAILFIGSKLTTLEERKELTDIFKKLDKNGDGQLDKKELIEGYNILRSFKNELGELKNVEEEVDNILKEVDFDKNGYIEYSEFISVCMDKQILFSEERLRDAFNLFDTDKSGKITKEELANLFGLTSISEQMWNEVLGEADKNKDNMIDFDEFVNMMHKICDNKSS

outcome, inactive:
COc1ccc(C(C(=O)NC2CCN(C[C@H](O)c3ccnc4ccc(OC)cc34)CC2)N2CCN(Cc3ccccc3)CC2)cc1 (some centres undefined)
CS(=O)(=O)c1ccc2nc(NC(=O)c3csnn3)sc2c1
O=C(/C=C/c1ccc(Cl)c(Cl)c1)NCCCCCN1CCCN(C(=O)Nc2cccc(F)c2)CC1
Cn1ccnc1S(=O)(=O)CCNCc1ccc(-c2ccc3ncnc(Nc4ccc(OCc5cccc(F)c5)c(Cl)c4)c3c2)o1
Cc1ccccc1C1CCN(C2CCC(NC(=O)/C=C/c3cccc(F)c3)CC2)CC1 (centres undefined)
Cc1nc2ccccc2c(=O)n1NCc1ccc(Cl)c(Cl)c1
CCNc1cc(C)nc(Nc2ccc(NS(=O)(=O)c3ccccc3)cc2)n1
CCCCCCCc1ccc(-c2c(C)[nH]c(C)c(Cl)c2=O)cn1
O=C(C=Cc1cn(-c2ccccc2)nc1-c1cccs1)N1CCN(c2ccncc2)CC1
O=C(Nc1ccc(C(F)(F)F)cc1)Nc1ccccc1N1CCNCC1
CCC(CC(NCCCCNC(=O)c1ccc(NC(=O)c2ccc(Cl)cc2)cc1)c1ccccc1)c1ccccc1OC (centres undefined)
O=C(/C=C/c1ccc(Cl)c(Cl)c1)NCCCCCN1CCC(NC(=O)Nc2cccc(C(F)(F)F)c2)CC1
Cc1noc(C)c1-c1ccc2c(Nc3ccccc3C(C)(C)C)c(C(=O)NCc3ccc(OC(C)C)cc3)cnc2c1
FC(F)(F)c1cccc(CNCCCCCNCc2ccc(Cl)cc2)c1
C[C@@H]1CN(c2nc(NCCc3ccc(O)cc3)nc(NCc3ccccc3-c3ccc(C(F)(F)F)cc3)n2)C[C@H](C)N1
CC1(CCc2ccccc2)N=C(N)N=C(N)C1c1ccc(Cl)c(Cl)c1 (centres undefined)
CCN(CC)C(=NCCCCCCN=C(NC(N)=NCc1cccc(Cl)c1)N(CC)CC)NC(N)=NCc1cccc(Cl)c1
Cc1nc(-c2ccc(-c3ccc(NC(=O)c4coc5ccc(N6C[C@@H](C)N[C@@H](C)C6)cc45)cc3)c(C)c2)no1
COc1ccc(CCn2c(=N)c(C(=O)NCc3cccnc3)cc3c(=O)n4cccc(C)c4nc32)cc1
O=C(NCC1CCN(Cc2ccc(F)cc2)C1)c1cc(-c2cccc(C(F)(F)F)c2)cs1 (centres undefined)
c1ccc(COc2ccc(C3CCCCC3)cc2)nc1
Clc1ccc2c(NCCNc3ccnc4cc(Cl)ccc34)ccnc2c1
NC1=NC(c2ccccc2)(c2ccccc2)C(=O)N1CC1CCC1
CCc1cn2c3c(cc(C(=O)N[C@@H](Cc4cc(F)cc(F)c4)[C@H](O)CNC4CC4)cc13)N(C)S(=O)(=O)CC2
CCNc1cc(C(=O)N[C@@H](Cc2ccc(F)c(F)c2)[C@H](O)CNCc2cccc(OC)c2)cc(N2CCCCS2(=O)=O)c1
CN(C)CCOc1cc(NC(=O)Nc2ccc(-c3ccncc3)c(C(F)(F)F)c2)ccc1Cl
COc1c(C2CCN(CCCCNC(=O)c3noc(-c4ccc(C#N)cc4)n3)CC2)ccc2c1CCCC2
CC1(C)N=C(N)N=C(N)N1OCCCCOc1ccccc1
O=C(Nc1cccc(-c2cccc(-c3nc4ccccc4[nH]3)c2)c1)N[C@@H]1C[C@H]1c1ccccc1
COc1cc(F)c2ncc(Cl)c([C@H](O)CN3CCC(NCc4cc5c(cn4)OCCO5)CC3)c2c1
CN1CCCN(Cc2ccc(-c3cccc(NC(=O)c4ccc(F)cc4)c3)cc2)CC1
COc1cccc(CNC(=O)c2cnc(N3CCN(c4ccncc4)CC3)c(Cl)c2)c1
COc1ccc(CNCc2ccccc2)cc1-c1ccc(S(=O)(=O)NCCN2CCCC2)cc1
O=C(Nc1cc(Cl)c(Cl)cc1NC(=O)c1cccc(-c2ccccc2)c1O)c1cccc(-c2ccccc2)c1O
CCc1c(C)nc2nc(Cc3cccc(F)c3)nn2c1N1CCN(c2ccccn2)CC1
Cn1ncc2c3c(CCN4CCC(NCc5cc6c(cn5)OCCO6)CC4)c(Cl)cnc3ccc21
CCCc1cn2c3c(cc(C(=O)N[C@@H](Cc4ccccc4)[C@H](O)CNC4CCCCC4)cc13)N(CC)S(=O)(=O)CC2
CC(C)CNCc1cccc(-c2cccc(CNCCCN3CCN(C)CC3)c2)c1
CC(CCc1ccccc1)NCC(O)c1ccc2c(c1)S(=O)(=O)c1ccccc1N2 (centres undefined)
